In PubChem BioAssay AID1851 (National Center for Advancing Translational Sciences (NCATS), 2009):
In all, about 16,000 compounds went through this assay and about 5,100 (32%) were called active. Inconclusive results (about 25%) are left out. The list shows a part of the results. Unmarked numbers belong to inactive results. The call rests on the fitted dose curve; in most records, active means well fitted curve in the direction sought with a large enough effect; inconclusive means small, poorly fitted or top-dose-only effect, or effect the other way; inactive means no such curve, though single readings can be large or run the other way.

Molecular target: Cytochrome P450 3A4 (Homo sapiens) (UniProt P08684)
Sequence (P08684 whole entry, looked up): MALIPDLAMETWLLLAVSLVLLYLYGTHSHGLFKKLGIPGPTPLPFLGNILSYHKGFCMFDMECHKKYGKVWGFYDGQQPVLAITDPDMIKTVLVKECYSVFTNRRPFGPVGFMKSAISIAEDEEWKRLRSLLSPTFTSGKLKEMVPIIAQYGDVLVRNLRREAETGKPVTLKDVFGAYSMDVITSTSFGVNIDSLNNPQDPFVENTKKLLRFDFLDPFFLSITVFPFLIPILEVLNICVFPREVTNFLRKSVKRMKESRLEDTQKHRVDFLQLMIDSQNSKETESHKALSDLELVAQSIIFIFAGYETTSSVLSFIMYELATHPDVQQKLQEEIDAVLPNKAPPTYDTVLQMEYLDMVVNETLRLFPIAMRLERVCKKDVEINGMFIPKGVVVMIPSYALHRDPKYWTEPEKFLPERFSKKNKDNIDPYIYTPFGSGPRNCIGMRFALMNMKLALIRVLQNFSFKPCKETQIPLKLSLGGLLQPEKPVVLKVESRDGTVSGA
Assay: Cytochrome panel assay with activity outcomes
Conditions: recombinant CYP, pro-luciferin dealkylation, luminescence, p450-cyp3a4; series mostly up to 57.1 µM
On the % scale 0 is the no-effect control and ±100 the full control effect.

SMILES	AC50	activity, negative = inhibition
NC(=O)c1cc[n+](CC2=C(C(=O)O)N3C(=O)[C@@H](NC(=O)[C@H](c4ccccc4)S(=O)(=O)[O-])[C@@H]3SC2)cc1	inactive	–
C/C(=C/C(=O)NCc1ccccc1)C(=O)O	inactive	–
CC(C)=CCc1c(C)nc2ccccc2c1C(=O)O	inactive	–
Cn1c(CN2CCOCC2)nnc1SCc1ccccc1	10 µM (active)	–
COc1cc2c(cc1OC)C(C(=O)N1CCN(c3ccccn3)CC1)C(c1cccs1)N(C)C2=O (stereo not drawn)	4.47 µM (active)	–
O=C(Nc1cccc(F)c1)N1CCCC2(CCN(C(=O)c3cc(C(F)(F)F)cc(C(F)(F)F)c3)CC2)C1	12.6 µM (active)	–
COc1ccc(CNC(=O)/C=C/c2ccc(OCCCF)cc2)cc1	5.01 µM (active)	–
COc1ccc(/C=C/C(=O)c2ccoc2)cc1	inactive	–
O=C(Nc1ccc(F)cc1)c1ccc(-n2ccnc2)nc1	0.126 µM (active)	–
O=C(NCc1ccc2c(c1)OCO2)C1CC(c2cccc(Br)c2)=NO1 (stereo not drawn)	0.708 µM (active)	–
CC(=O)N1CC(=O)N(OCc2ccccc2)C1c1ccc(Cl)cc1Cl (stereo not drawn)	10 µM (active)	–
CN[C@H]1[C@@H](O[C@@H]2[C@H](O[C@@H]3[C@@H](O)[C@@H](O)[C@@H](N=C(N)N)[C@@H](O)[C@@H]3N=C(N)N)O[C@H](C)[C@@]2(O)C=O)O[C@@H](CO)[C@@H](O)[C@H]1O	inactive	–
Cc1ccc(S(=O)(=O)N2CCN(C(=O)c3ccccc3)C2C(C)C)cc1 (stereo not drawn)	2 µM (active)	–
Cc1cc(C)c2c(N=NN(C)C)[nH]nc2n1	inactive	–
CC(C)c1nnc(NC(=O)c2sc3ccccc3c2Cl)s1	inactive	–
CCCCCC(=O)N1CC2(CC(c3cccc(NC(=O)c4ccccc4)c3)=NO2)C[C@@H]1C(N)=O (stereo partly drawn)	15.8 µM (active)	–
CC(C)OC(=O)C1=C2SCC(=O)N2C(N)=C(C#N)C1	–	-16.2% [at 11.4 µM]
CCOC(=O)c1cnn(-c2nc(-c3ccc(F)cc3)cs2)c1C(F)(F)F	inactive	–
CCOc1ccc2c(c1)nc(SCC(=O)c1ccc(Br)s1)n2C	6.31 µM (active)	–
COc1cc(/C=C\C(=O)N2CCC=CC2=O)cc(OC)c1OC	inactive	–
CNc1cc(NS(=O)(=O)c2ccc(N)cc2)nc(NC)n1	0.794 µM (active)	–
COc1ncc2nc(-c3ccc(Cl)cc3)c(=O)n(-c3ccccc3)c2n1	inactive	–
CN1CCC(=C2c3ccccc3C=Cc3ccccc32)CC1	inactive	–
Cc1ccc(NC(=O)NNC(=O)Cn2nc(-c3ccccc3)c(-c3ccccc3)c(C#N)c2=O)cc1	–	26.4% [at 0.457 µM]

SMILES	AC50	activity, negative = inhibition
CCN(CC)c1ccc2c(c1)OC(N)=C(C#N)C2c1cccnc1 (stereo not drawn)	0.891 µM (active)	–
CCC(Sc1nc(=O)cc(N)n1CCc1ccccc1)C(=O)Nc1ccccc1C#N (stereo not drawn)	0.1 µM (active)	–
C=CCNc1nc(SCC=C)nc2ccsc12	12.6 µM (active)	–
Cc1cnc(CNc2cc(-c3ccoc3)ncn2)cn1	inactive	–
COc1cc(OC)cc(C(=O)Nc2ccccc2C(=O)N2CCCC2)c1	–	-8.41% [at 2.29 µM]
CCC(CC)C(=O)Nc1cccc(/C(C)=N/NC(=O)c2c(Br)cnn2C)c1	14.1 µM (active)	–
O=C(NCCc1ccc(O)cc1)c1ccc(Cl)cc1	–	1.62% [at 2.29 µM]
Cc1ccc(C)c(NC(=O)Cn2c([N+](=O)[O-])cnc2C)c1	inactive	–
CCOC(=O)c1cnc2c(cnn2C)c1NCCCN(C)C	inactive	–
COC(=O)c1c(NC(=O)Cn2cc([N+](=O)[O-])cn2)sc2c1CCC2	14.1 µM (active)	–
Cc1cccc(N2CC(O)=C(c3nc4ccccc4n3C)C2=N)c1	inactive	–
Cn1c(=O)c2cc(S(=O)(=O)NCCC(=O)N3CC=C(c4ccccc4)CC3)ccc2n(C)c1=O	10 µM (active)	–
O=C(CN(Cc1ccccc1Cl)C(=O)c1ccc(CN2CCOCC2)o1)NCC1CCCO1 (stereo not drawn)	12.6 µM (active)	–
Cc1ccc(SCN2CCCCC2)cc1 (tested in a mixture with another compound)	–	-20% [at 11.4 µM]
CCSc1nnc(NC(=O)Cc2ccc(OC)c(OC)c2)s1	–	-2.65% [at 2.29 µM]
COCOc1cc(OC)ccc1C(=O)/C=C\c1ccc2c(c1)OCO2	1 µM (active)	–
COc1cccc(Cn2c(=O)c(-c3ccc(F)cc3)nc3cnc(N4CCNCC4)nc32)c1	15.8 µM (active)	–
C=C(CC1([C@@H](NP(=O)(c2ccccc2)c2ccccc2)[C@H]2C[C@@H]2CCCC)CC1)c1cccc(OC)c1	2.51 µM (active)	–
C[C@H](NC[C@H](O)CP(=O)(O)Cc1ccccc1)c1ccc(Cl)c(Cl)c1	inactive	–
Cc1ccccc1C(=O)Nc1ccc(N2CCOCC2)nc1	inactive	–
O=[N+]([O-])c1ccc(CSCc2ccc(Cl)cc2)cc1	–	-19.8% [at 11.4 µM]
CC(=O)N1CCC2(CCCN(Cc3ccccc3)C2)CC1	inactive	–
CCOC(=O)C1=C(C)C(c2ccccc2OC)NC(=S)N1 (stereo not drawn)	–	-19.1% [at 2.29 µM]
Cc1cccc(C)c1NC(=O)C(c1ccc(Cl)cc1Cl)N1CCCCC1 (stereo not drawn)	3.98 µM (active)	–

SMILES	AC50	activity, negative = inhibition
Cc1ccccc1C(=O)NNC(=O)c1ccc(F)cc1	inactive	–
Cc1cc(N2CCN(C)CC2)nc2ccc(NC(=O)CCC(=O)NCc3ccco3)cc12	15.8 µM (active)	–
CC1CCCN(C/C=C/c2ccccc2[N+](=O)[O-])C1 (stereo not drawn)	inactive	–
OCCCN=C1CCCCC1	–	-15.7% [at 11.4 µM]
CCS(=O)(=O)Nc1ccc(C2=NN(C(=O)c3ccco3)C(c3ccc(C)cc3)C2)cc1 (stereo not drawn)	3.98 µM (active)	–
Cc1ccc(CNC(=O)CN2C(=O)COc3ccc(C)cc32)cc1	1.78 µM (active)	–
CC[C@]1(C)CC(=O)NC1=O	inactive	–
COC(=O)CSc1nnc(CNc2ccc(Cl)cc2)n1-c1ccccc1	12.6 µM (active)	–
CN(C)c1ncc2nc(-c3cccc(C#N)c3)c(=O)n(C[C@H]3CCCO3)c2n1	inactive	–
C#CCCCO/N=C1/C[C@@H](O)[C@@H](O)[C@@H]2[C@@H]3C(=O)N(CC)C(=O)[C@H]3CC[C@@H]12	–	-23.5% [at 11.4 µM]
Cc1ccc(C2CC(C(F)(F)F)n3nc(C(=O)NCCN4CCOCC4)cc3N2)cc1 (stereo not drawn)	7.94 µM (active)	–
CCCC[C@@H]1C[C@H]1C(NC(=O)c1ccccc1)c1ccc(Cl)cc1 (stereo partly drawn)	3.98 µM (active)	–
COC(=O)c1c(C)oc2ccc(N(C(=O)c3ccncc3)S(=O)(=O)c3ccccc3)cc12	7.08 µM (active)	–
N#C/C(=C\c1ccc(O)c(O)c1)C(N)=O	inactive	–
COc1cccc([C@@H]2Oc3ccc(OC)cc3/C(=N/O[C@@H](C)CN3CCCc4nc(C)c(C)cc43)[C@@H]2O)c1	3.16 µM (active)	–
O=C(O)Cc1ccc2c(c1)N(S(=O)(=O)c1cccc(C(F)(F)F)c1)CC(C(=O)O)O2 (stereo not drawn)	–	-7.46% [at 2.29 µM]
FC(F)(F)c1ccccc1-c1nc(NCc2cccs2)c2ccccc2n1	3.98 µM (active)	–
COCCCN1C(=O)C(=O)/C(=C(/O)c2ccc(OC(C)C)c(C)c2)C1c1ccncc1 (stereo not drawn)	inactive	–
COc1ccccc1Cn1c(=S)[nH]c2cc(C(=O)N3CCN(C)CC3)ccc2c1=O	inactive	–
O=C(O)c1ccc(Cc2ccccc2C(=O)O)cc1	–	-8.32% [at 11.4 µM]
Cc1nn(Cc2ccc(Cl)cc2)c(C)c1NC(=O)CSc1nc2c(c(C(F)(F)F)n1)CCc1ccccc1-2	3.16 µM (active)	–
CCN1C(=O)[C@H]2[C@H]3[C@H](O)[C@H](O)C/C(=N/O[C@@H](C)c4cn([C@H]5COC[C@H]5O)nn4)[C@@H]3CC[C@@H]2C1=O	–	-18.4% [at 11.4 µM]
CCOC(=O)c1ccccc1NC(=O)CSc1cccc[n+]1[O-]	inactive	–
O=C1NCCCC1C(=O)Nc1ccccc1C(F)(F)F (stereo not drawn)	inactive	–

SMILES	AC50	activity, negative = inhibition
CC(=O)N[C@@H](C(=O)O)C(C)(C)SN=O	inactive	–
O=C(Cn1cccc1C(=O)c1ccccc1)NCc1cccs1	10 µM (active)	–
COc1cc(OC)c(C2N(c3cc(C)on3)C(=O)C3CCCN32)cc1OC (stereo not drawn)	inactive	–
CCC(=O)Nc1cccc(-c2nnc(-c3cccc(NC(=O)CC)c3)o2)c1	14.1 µM (active)	–
COC(=O)[C@@]1(Cc2ccc(F)cc2)[C@H]2c3cc(C(=O)N4CCCC4)n(CCN4CNCC4=O)c3C[C@H]2CN1C(=O)c1ccccc1	2 µM (active)	–
CCCCN(Cc1ccccc1)C(=O)c1cnc2n(c1=O)CCS2	inactive	–
CCn1c(SCC(=O)Nc2ccccc2C(=O)OC)nnc1-c1ccc(N)cc1	0.631 µM (active)	–
Nc1cc(S(=O)(=O)O)cc2ccc(S(=O)(=O)O)cc12	–	-1.64% [at 11.4 µM]
COC(=O)c1cc(OC)c(OC)cc1NC(=O)CSc1ccc(C)cc1	1.58 µM (active)	–
O=S(=O)(c1ccccc1)N1CCC[C@@]2(CCN(c3cccc(-c4ccccc4)c3)C2)C1	12.6 µM (active)	–
COc1cc2c(cc1OC)C(C(=O)Nc1ccc3c(c1)OCCO3)C(c1cccnc1)N(C)C2=O (stereo not drawn)	28.2 µM (active)	–
O=C(O)c1cc(=O)c2c(Cl)cc(Cl)cc2[nH]1	inactive	–
Cc1c(NC(=S)N/N=C/c2ccc(O)cc2)c(=O)n(-c2ccccc2)n1C	inactive	–
N=c1sccn1CC(=O)Nc1cccc(Oc2ccccc2)c1	–	-7.61% [at 11.4 µM]
Cc1cccc(Nc2ccccc2C(=O)OCC(=O)NCc2ccco2)c1C	15.8 µM (active)	–
O=S(Cc1ccccc1)CC(O)(c1ccccc1)c1ccccc1 (stereo not drawn)	inactive	–
O=C(CCCCC(=O)Nc1c(I)cc(I)c(C(=O)O)c1I)Nc1c(I)cc(I)c(C(=O)O)c1I	–	-16% [at 25.6 µM]
O=C(O)CN(CCOCCOCCN(CC(=O)O)CC(=O)O)CC(=O)O	inactive	–
CCCCc1c2ccccc2nc2[nH]c3ccccc3c12	15.8 µM (active)	–
COc1cccc(/C=N/n2nnc3c(cnn3-c3ccccc3)c2=O)c1	inactive	–
Cc1ccc(S(=O)(=O)N=Nc2c(O)[nH]c3cc(O)c(C(=O)O)cc23)cc1	–	-1.68% [at 11.4 µM]
